Results taken from PubChem BioAssay (NCI).
This is part of a sample that, as a whole, favours compounds with a hit. Of some 83,000 tested, about 20% had one in any assay.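 Percent growth is the endpoint: 0 to 100 indicates growth inhibition (40 means 60% inhibition), 0 means no net growth, and negative values indicate cell death.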 The source made the active and inactive calls. How the source made its calls: active means growth percent below 10; inactive means the rest.

Legend:
Assay in all cases: NCI-60 one-dose screen, 48 h (100 = growth as untreated, 0 = no growth, -100 = all killed)
Conditions in all cases: 10 µM unless noted
[1] = system: HCT-15 colon
[2] = system: HT29 colon
[3] = system: SNB-75 CNS
[4] = system: SNB-19 CNS
[5] = system: U251 CNS
[6] = system: PC-3 prostate
[7] = system: SK-MEL-5 melanoma
[8] = system: UACC-62 melanoma
[9] = system: LOX IMVI melanoma
[10] = system: SK-MEL-28 melanoma
[11] = system: SK-MEL-2 melanoma
[12] = system: EKVX NSCLC
[13] = system: SN12C renal
[14] = system: UO-31 renal
[15] = system: TK-10 renal
[16] = system: ACHN renal
[17] = system: CAKI-1 renal
[18] = system: A498 renal
[19] = system: CCRF-CEM leukemia
[20] = system: MOLT-4 leukemia

Measured: growth

CCCCCCNC(=O)Oc1ccc(/C(=C(\C)c2ccc(Cl)cc2)c2ccc(OCCN(CC)CC)cc2)cc1
inactive: [3] 77.2% | [4] 74.5% | [5] 41.7% | [6] 56.7% | [7] 51.9% | [8] 73.3% | [9] 44.2% | [10] 66% | [11] 95.6% | [12] 73.6% | [13] 76.2% | [14] 41.8% | [15] 85% | [16] 85.6% | [17] 89.9% | [18] 93.7% | [19] 54.6% | [20] 35.3%
active: [1] 1.93% | [2] -14.2%

O=C(Cc1ccc2c(c1)OCCO2)Nc1nc2ccc(F)cc2s1
inactive: [1] 77.2% | [2] 105% | [3] 84.5% | [4] 116% | [5] 103% | [6] 93.2% | [7] 91.1% | [8] 102% | [9] 93.8% | [10] 111% | [11] 70.5% | [12] 93.8% | [13] 70.5% | [14] 62.5% | [15] 117% | [16] 98% | [17] 111% | [18] 104% | [19] 87.3% | [20] 95.1%

CCCCCCCCCCCCCCCCCCOc1ccccc1CC(=O)OCC[N+](CC)(CC)CC
inactive: [1] 80.9% | [2] 13.1% | [3] 22.5% | [4] 11.4% | [5] 14.4% | [6] 18.3% | [8] 21.4% | [10] 31.5% | [12] 43.4% | [13] 15.2% | [14] 89.5% | [15] 38.5% | [16] 64.4% | [17] 35.6% | [18] 65.9% | [19] 15.7% | [20] 12.8%
active: [7] -3.62% | [9] -57.6% | [11] -10.1%

CC(=O)OC[C@H]1OC(Sc2sc(C(=O)c3ccc(Br)cc3)c(N)c2-c2nc3ccccc3s2)[C@H](OC(C)=O)[C@@H](OC(C)=O)[C@H]1OC(C)=O (stereo not given in full)
inactive: [1] 99.7% | [2] 106% | [3] 74.5% | [4] 87.4% | [5] 96.2% | [6] 70.8% | [7] 36.3% | [8] 60.4% | [9] 96.8% | [10] 104% | [11] 112% | [12] 80.5% | [13] 95.1% | [14] 61.4% | [15] 128% | [16] 90.5% | [17] 67.6% | [18] 36.1% | [19] 85.5% | [20] 79.3%

Cc1nc(S(=O)(=O)c2ccccc2)c(S(=O)(=O)Cc2ccc([N+](=O)[O-])cc2)o1
inactive: [1] 82.5% | [2] 91.2% | [3] 72.9% | [4] 92.5% | [5] 98.8% | [6] 87.9% | [7] 95.9% | [8] 79.8% | [9] 89.6% | [10] 103% | [11] 89.2% | [12] 104% | [13] 89.9% | [14] 72.5% | [15] 105% | [16] 87.6% | [17] 95.6% | [18] 81.8% | [19] 82.8% | [20] 90.7%

COC(=O)CCC/C=C\C[C@H]1C=CC(=O)/C1=C/C[C@@H](O)CCc1cccc(C(F)(F)F)c1
inactive: [3] 97.9% | [17] 12.6%
active: [1] -5.76% | [2] -30.6% | [4] 4.49% | [5] -84.3% | [6] -39% | [7] -83.3% | [8] -60% | [9] -64.2% | [10] -45.9% | [11] -5.48% | [12] 6.52% | [13] -36% | [14] -92.5% | [15] -3.59% | [16] -87.2% | [18] -26.7% | [19] -6% | [20] -14.2%

CNc1nc2c(s1)C(c1cc(F)ccc1F)CC(=O)N2 (stereo not given)
inactive: [1] 42% | [2] 82.4% | [3] 32.4% | [4] 72.2% | [5] 67.6% | [6] 81.1% | [7] 64.5% | [8] 50.1% | [9] 73.4% | [10] 69.6% | [11] 61.3% | [12] 97.8% | [13] 71% | [14] 63.9% | [15] 17% | [16] 87.8% | [17] 51.5% | [18] 34.4% | [19] 40% | [20] 37.3%

Cc1ccc(C(=O)NCCNc2nccc(-c3c(-c4cccc(F)c4)nc4sccn34)n2)cc1
inactive: [1] 38.9% | [2] 35.9% | [4] 69.5% | [5] 62% | [6] 56.2% | [7] 37.6% | [8] 23.7% | [9] 39.4% | [10] 65% | [11] 70.7% | [12] 38.5% | [13] 47.3% | [14] 23% | [15] 75.6% | [16] 29.5% | [17] 40.1% | [18] 32.8% | [19] 49.4% | [20] 56.5%
active: [3] -1.5%

COc1ccc(C2NC(=O)C(C#N)c3c2sc2c(F)cccc32)c(OC)c1 (stereo not given)
active: [3] -5.26%
inactive: [1] 36.3% | [2] 66.1% | [4] 44.2% | [5] 39.3% | [6] 56.8% | [7] 81.8% | [8] 42.3% | [9] 39.7% | [10] 55.1% | [11] 65.1% | [12] 79.8% | [13] 73.8% | [14] 34% | [15] 90.1% | [16] 37.5% | [17] 21.4% | [18] 25.2% | [19] 71.9% | [20] 71.4%

CC([C@H]1CCC2C3CCC4C(=O)C(NC=O)=CC[C@]4(C)C3CC[C@@]21C)N(C)C (stereo not given in full)
inactive: [3] 34.1% | [4] 76% | [5] 25.6% | [6] 27.4% | [11] 82.3% | [12] 30.5% | [13] 42% | [15] 84.1% | [16] 58.2% | [17] 57.6% | [18] 65.1% | [19] 28.7% | [20] 41.2%
active: [1] -37.1% | [2] -20.2% | [7] -56% | [8] -39.7% | [9] -37.2% | [10] -70.1% | [14] -65%

C=C1C(=O)O[C@H]2[C@H]1CC/C(COC(=O)CSCC(=O)OC/C1=C/CC[C@@]3(C)O[C@H]3[C@H]3OC(=O)C(=C)[C@@H]3CC1)=C\CC[C@@]1(C)O[C@@H]21
active: [1] 5.12% | [2] -26% | [9] -25.2% | [10] -3.76% | [14] 3.4% | [15] 9.84% | [16] 2.35% | [19] -7.55% | [20] -3.7%
inactive: [3] 81.8% | [4] 69.1% | [5] 34.3% | [6] 46.9% | [7] 63.2% | [8] 42.4% | [11] 68% | [12] 57.7% | [13] 22.1% | [17] 76.4% | [18] 81.1%

CCCCOc1ccc(/C=N/NC(N)=S)cc1
inactive: [1] 55.7% | [2] 61.5% | [3] 72.9% | [4] 89.8% | [5] 89.9% | [6] 81% | [7] 95.7% | [8] 75.5% | [9] 94.2% | [10] 96.5% | [11] 85.1% | [12] 85.9% | [13] 67.5% | [14] 43.7% | [15] 77.3% | [16] 92.3% | [17] 83.7% | [18] 79.4% | [19] 37.4% | [20] 46%

CCN1C(=O)N(CC)C2Nn3c(s/c(=C4\C(=O)Nc5ccccc54)c3=O)=NC21 (stereo not given)
active: [18] -2.29%
inactive: [1] 35.9% | [2] 81.2% | [3] 19.3% | [4] 55.8% | [5] 42.8% | [6] 30.3% | [7] 41.6% | [8] 46.6% | [9] 56.9% | [10] 60% | [11] 61.2% | [12] 83.2% | [13] 49.8% | [14] 54.8% | [15] 13.7% | [16] 53.7% | [17] 37.9% | [19] 35.9% | [20] 59%

CCCCn1c(=O)c(-c2cc(-c3ccc(Cl)cc3)nc(-c3ccc(Cl)cc3)c2)cc2cc(Cl)ccc21
inactive: [1] 97.8% | [2] 101% | [3] 95.4% | [4] 96% | [5] 105% | [6] 98.4% | [7] 107% | [8] 88.5% | [9] 99.9% | [10] 104% | [11] 120% | [12] 105% | [13] 91.2% | [14] 88.4% | [15] 107% | [16] 107% | [17] 94.3% | [18] 123% | [19] 104% | [20] 104%

CCCCC[C@H](O)C/C=C1/C(=O)C=C[C@@H]1C/C=C\CCCC(=O)OC
active: [2] 3.13% | [9] -43.2% | [19] 2.62%
inactive: [1] 20.8% | [3] 96.5% | [4] 60.4% | [5] 45.5% | [6] 26.5% | [7] 38% | [8] 13.6% | [10] 28.3% | [11] 89.2% | [12] 103% | [13] 11.5% | [14] 81.5% | [15] 82.3% | [16] 75.9% | [17] 60.5% | [18] 97.5% | [20] 20.2%
